This is an account of results in paper PMC7862700, “An all-to-all approach to the identification of sequence-specific readers for epigenetic DNA modifications on cytosine”.

What all share (assay): DAPPL (digital affinity profiling via proximity ligation, sequencing); 10 mM Tris-HCl pH 7.5, 50 mM NaCl, 1 mM DTT, 4% glycerol, room temperature, 30 min; GST-TFs on glutathione beads, 16-mer random dsDNA library, 0.1% formaldehyde crosslink after washing; high values mean tight binding
One assay addresses T1, FEV (Homo sapiens, UniProt Q99581 1-238).
T1 sequence: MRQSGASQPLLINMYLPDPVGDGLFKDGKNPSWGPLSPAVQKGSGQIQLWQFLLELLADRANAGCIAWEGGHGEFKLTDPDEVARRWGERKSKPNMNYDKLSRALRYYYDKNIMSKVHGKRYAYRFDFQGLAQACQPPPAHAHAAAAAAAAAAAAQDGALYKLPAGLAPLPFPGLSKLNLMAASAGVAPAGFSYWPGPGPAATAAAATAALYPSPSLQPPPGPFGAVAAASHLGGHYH
Conditions: protein: recombinant; tags: N-terminal GST; dsDNA, one strand shown. The gist of the method: (§1)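 Binding signal is given per hexamer as its read frequency for a factor divided by its frequency in the tag-only sample. GST-fused human transcription factors were expressed in yeast, captured on glutathione beads, barcoded with DNA and pooled with that sample, then incubated with 200 nmole of a 16-mer random double-stranded DNA library in Tris/NaCl/DTT/glycerol buffer for 30 min at room temperature. The pools were then washed, crosslinked, proximity-ligated, amplified by PCR and sequenced on an Illumina NextSeq500.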

The target in a further assay is ETV5 (Homo sapiens, UniProt P41161 1-510). The conditions noted are these: protein: recombinant; tags: N-terminal GST; dsDNA, one strand shown. An outline of the steps:
as §1

Another assay deals with HSF1 (Homo sapiens, UniProt Q00613 1-529). Conditions: protein: recombinant; tags: N-terminal GST; chain copies: 3; dsDNA, one strand shown. The gist of the method:
as §1

A further assay deals with T2, SPIC (Homo sapiens, UniProt Q8N5J4 1-248).
T2 sequence: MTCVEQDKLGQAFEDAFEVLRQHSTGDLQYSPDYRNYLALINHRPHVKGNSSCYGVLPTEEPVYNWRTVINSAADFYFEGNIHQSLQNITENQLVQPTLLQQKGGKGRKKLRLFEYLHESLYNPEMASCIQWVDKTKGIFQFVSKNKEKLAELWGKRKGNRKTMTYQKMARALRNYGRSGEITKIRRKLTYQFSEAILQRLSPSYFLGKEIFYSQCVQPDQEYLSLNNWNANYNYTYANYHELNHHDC
Conditions: protein: recombinant; tags: N-terminal GST; dsDNA, one strand shown. The gist of the method: as §1

A further assay deals with ELF4 (Homo sapiens, UniProt Q99607 1-663). Conditions: protein: recombinant; tags: N-terminal GST; dsDNA, one strand shown. An outline of the steps:
as §1

For the next assay, the target named is T3, ELK4 (Homo sapiens, UniProt P28324-2 1-405).
T3 sequence: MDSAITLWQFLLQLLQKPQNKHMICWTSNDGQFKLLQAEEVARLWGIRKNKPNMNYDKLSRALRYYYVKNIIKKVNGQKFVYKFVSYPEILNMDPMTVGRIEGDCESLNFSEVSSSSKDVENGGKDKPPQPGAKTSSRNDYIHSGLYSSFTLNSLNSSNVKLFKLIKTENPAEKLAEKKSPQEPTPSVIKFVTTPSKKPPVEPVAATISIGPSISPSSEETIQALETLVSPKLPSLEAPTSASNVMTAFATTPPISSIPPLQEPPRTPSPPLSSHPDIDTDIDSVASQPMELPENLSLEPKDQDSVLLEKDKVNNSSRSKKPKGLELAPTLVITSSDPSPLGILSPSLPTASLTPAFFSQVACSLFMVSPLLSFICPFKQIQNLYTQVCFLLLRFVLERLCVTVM
The conditions noted are these: protein: recombinant; tags: N-terminal GST; dsDNA, one strand shown. The gist of the method: as §1

Another assay addresses T4, ETV2 (Homo sapiens, UniProt O00321 1-342).
T4 sequence: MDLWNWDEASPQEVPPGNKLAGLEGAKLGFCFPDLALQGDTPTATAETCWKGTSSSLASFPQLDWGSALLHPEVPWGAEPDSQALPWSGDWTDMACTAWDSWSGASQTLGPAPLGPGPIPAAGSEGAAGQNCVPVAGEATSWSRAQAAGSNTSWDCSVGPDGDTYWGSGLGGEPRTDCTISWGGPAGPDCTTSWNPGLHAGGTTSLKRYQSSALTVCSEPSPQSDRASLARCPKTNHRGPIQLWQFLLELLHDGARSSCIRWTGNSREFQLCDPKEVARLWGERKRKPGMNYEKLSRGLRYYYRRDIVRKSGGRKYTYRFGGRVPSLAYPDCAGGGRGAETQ
The conditions noted are these: protein: recombinant; tags: N-terminal GST; dsDNA, one strand shown. The gist of the method: as §1

For a further assay, the target named is T5, ELF3 (Homo sapiens, UniProt P78545 1-371).
T5 sequence: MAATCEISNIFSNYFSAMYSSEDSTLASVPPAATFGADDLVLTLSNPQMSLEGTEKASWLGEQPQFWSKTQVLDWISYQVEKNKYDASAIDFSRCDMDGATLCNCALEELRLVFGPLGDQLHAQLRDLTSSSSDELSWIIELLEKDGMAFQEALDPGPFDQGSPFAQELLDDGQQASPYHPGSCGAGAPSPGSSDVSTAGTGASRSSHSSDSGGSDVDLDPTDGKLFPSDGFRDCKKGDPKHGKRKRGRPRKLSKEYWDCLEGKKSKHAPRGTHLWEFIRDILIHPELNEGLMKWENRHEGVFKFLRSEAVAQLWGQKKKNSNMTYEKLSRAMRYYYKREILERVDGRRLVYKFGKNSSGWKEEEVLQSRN
The conditions noted are these: protein: recombinant; tags: N-terminal GST; dsDNA, one strand shown. The gist of the method: as §1

The next assay deals with CRX (Homo sapiens, UniProt O43186 1-299). Conditions: protein: recombinant; tags: N-terminal GST; dsDNA, one strand shown. An outline of the steps:
as §1

The target in the next assay is ETV1 (Homo sapiens, UniProt P50549 1-477). Conditions: protein: recombinant; tags: N-terminal GST; dsDNA, one strand shown. The gist of the method: as §1
For a further assay, the target named is T6, ERF (Homo sapiens, UniProt P50548 1-548).
T6 sequence: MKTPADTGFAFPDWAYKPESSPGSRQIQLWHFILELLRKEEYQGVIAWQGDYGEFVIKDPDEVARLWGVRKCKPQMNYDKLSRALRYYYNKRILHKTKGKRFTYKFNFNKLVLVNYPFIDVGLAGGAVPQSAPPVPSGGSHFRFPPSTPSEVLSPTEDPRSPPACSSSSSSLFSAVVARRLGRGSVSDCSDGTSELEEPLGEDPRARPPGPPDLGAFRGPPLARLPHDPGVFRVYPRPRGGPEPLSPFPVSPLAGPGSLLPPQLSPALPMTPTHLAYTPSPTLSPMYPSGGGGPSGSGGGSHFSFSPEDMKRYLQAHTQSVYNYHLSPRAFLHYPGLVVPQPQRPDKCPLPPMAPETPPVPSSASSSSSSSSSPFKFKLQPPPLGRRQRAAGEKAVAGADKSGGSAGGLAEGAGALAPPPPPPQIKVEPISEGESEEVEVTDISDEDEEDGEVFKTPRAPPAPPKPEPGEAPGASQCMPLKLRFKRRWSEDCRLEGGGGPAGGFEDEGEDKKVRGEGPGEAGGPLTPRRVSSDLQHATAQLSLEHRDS
The conditions noted are these: protein: recombinant; tags: N-terminal GST; dsDNA, one strand shown. An outline of the steps: as §1

For the next assay, the target named is T7, ETV3L (Homo sapiens, UniProt Q6ZN32 1-361).
T7 sequence: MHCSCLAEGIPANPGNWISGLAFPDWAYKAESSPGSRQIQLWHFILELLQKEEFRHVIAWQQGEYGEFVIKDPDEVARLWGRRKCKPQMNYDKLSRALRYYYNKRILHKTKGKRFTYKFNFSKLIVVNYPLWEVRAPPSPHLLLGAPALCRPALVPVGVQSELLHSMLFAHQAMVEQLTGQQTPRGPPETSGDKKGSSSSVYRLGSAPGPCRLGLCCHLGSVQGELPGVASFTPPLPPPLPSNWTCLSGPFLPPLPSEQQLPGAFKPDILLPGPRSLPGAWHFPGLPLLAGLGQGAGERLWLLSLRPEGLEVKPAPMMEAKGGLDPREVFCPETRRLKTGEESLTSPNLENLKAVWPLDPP
Conditions: protein: recombinant; tags: N-terminal GST; dsDNA, one strand shown. The gist of the method: as §1

A further assay addresses T8, ETS2 (Homo sapiens, UniProt P15036 1-469).
T8 sequence: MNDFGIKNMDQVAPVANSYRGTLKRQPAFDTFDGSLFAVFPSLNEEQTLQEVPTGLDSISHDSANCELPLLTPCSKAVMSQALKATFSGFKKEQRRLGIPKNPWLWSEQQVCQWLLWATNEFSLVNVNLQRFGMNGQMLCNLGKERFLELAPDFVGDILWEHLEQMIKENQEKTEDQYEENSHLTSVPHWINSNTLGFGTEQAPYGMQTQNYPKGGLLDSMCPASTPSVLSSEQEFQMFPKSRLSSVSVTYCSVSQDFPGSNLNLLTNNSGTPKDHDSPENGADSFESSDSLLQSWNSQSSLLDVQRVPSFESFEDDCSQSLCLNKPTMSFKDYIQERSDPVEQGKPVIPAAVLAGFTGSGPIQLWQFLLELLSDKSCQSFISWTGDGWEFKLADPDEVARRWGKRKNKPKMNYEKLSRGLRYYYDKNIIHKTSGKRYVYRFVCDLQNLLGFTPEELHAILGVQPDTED
Conditions: protein: recombinant; tags: N-terminal GST; dsDNA, one strand shown. The gist of the method: as §1

For another assay, the target named is T9, SPDEF (Homo sapiens, UniProt O95238 1-335).
T9 sequence: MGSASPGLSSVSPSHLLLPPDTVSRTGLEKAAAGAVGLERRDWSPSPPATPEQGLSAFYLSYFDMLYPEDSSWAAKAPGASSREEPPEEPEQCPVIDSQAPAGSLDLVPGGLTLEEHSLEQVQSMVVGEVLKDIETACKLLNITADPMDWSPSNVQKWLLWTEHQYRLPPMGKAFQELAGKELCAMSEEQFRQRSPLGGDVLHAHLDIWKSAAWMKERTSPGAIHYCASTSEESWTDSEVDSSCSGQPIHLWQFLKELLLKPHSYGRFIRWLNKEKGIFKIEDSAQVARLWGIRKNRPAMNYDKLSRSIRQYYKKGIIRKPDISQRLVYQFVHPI
Conditions: protein: recombinant; tags: N-terminal GST; dsDNA, one strand shown. An outline of the steps:
as §1

For a further assay, the target named is T10, ETV7 (Homo sapiens, UniProt Q9Y603 1-341).
T10 sequence: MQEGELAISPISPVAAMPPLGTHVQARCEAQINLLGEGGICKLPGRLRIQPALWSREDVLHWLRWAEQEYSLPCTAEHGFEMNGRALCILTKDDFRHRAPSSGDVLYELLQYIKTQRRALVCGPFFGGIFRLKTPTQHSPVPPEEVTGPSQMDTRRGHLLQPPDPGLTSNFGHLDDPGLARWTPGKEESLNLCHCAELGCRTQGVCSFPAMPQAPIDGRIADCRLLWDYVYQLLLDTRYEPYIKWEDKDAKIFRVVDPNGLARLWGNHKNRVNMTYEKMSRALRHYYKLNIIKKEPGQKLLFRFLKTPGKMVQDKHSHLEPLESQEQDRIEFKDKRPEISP
The conditions noted are these: protein: recombinant; tags: N-terminal GST; dsDNA, one strand shown. An outline of the steps:
as §1

The target of another assay is T11, ELF5 (Homo sapiens, UniProt Q9UKW6-2 1-255).
T11 sequence: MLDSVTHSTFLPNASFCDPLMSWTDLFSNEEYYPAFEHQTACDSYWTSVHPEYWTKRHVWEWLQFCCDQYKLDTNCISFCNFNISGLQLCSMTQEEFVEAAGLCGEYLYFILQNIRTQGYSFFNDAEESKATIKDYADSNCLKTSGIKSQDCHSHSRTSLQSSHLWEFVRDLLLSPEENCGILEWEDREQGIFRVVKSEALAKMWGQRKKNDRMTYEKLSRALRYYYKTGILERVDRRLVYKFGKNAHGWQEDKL
The conditions noted are these: protein: recombinant; tags: N-terminal GST; dsDNA, one strand shown. The gist of the method:
as §1

A further assay addresses T12, ETV3 (Homo sapiens, UniProt P41162-2 1-143).
T12 sequence: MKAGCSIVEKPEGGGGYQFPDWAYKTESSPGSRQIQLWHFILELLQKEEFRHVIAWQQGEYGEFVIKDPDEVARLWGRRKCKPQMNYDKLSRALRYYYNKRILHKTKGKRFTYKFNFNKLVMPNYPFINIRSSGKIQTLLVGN
The conditions noted are these: protein: recombinant; tags: N-terminal GST; dsDNA, one strand shown. An outline of the steps: as §1

Another assay addresses ETV6 (Homo sapiens, UniProt P41212 1-452). Conditions: protein: recombinant; tags: N-terminal GST; dsDNA, one strand shown. An outline of the steps: as §1

Chain of CRX (O43186 whole entry): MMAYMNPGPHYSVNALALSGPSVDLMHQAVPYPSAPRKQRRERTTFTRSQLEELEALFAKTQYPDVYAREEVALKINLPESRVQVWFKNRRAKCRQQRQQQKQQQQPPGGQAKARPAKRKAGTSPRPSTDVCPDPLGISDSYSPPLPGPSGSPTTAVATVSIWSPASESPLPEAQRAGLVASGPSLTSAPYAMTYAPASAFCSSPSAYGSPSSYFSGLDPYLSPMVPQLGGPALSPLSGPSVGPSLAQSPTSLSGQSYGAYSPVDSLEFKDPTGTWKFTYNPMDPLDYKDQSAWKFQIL
Chain of ETV5 (P41161 whole entry): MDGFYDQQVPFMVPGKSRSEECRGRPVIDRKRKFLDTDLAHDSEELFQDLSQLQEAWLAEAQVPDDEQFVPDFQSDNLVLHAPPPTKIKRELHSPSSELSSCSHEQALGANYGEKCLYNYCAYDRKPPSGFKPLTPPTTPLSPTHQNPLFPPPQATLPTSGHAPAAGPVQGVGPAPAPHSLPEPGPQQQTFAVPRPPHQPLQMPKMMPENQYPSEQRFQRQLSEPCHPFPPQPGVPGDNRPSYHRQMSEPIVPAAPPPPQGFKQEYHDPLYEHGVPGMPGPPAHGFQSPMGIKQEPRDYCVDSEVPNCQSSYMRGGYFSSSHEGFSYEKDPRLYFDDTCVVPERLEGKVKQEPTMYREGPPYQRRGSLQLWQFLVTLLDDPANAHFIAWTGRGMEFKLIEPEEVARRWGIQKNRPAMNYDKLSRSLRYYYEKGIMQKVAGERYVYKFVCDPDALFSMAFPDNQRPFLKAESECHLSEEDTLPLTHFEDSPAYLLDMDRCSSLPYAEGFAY
Chain of HSF1 (Q00613 whole entry): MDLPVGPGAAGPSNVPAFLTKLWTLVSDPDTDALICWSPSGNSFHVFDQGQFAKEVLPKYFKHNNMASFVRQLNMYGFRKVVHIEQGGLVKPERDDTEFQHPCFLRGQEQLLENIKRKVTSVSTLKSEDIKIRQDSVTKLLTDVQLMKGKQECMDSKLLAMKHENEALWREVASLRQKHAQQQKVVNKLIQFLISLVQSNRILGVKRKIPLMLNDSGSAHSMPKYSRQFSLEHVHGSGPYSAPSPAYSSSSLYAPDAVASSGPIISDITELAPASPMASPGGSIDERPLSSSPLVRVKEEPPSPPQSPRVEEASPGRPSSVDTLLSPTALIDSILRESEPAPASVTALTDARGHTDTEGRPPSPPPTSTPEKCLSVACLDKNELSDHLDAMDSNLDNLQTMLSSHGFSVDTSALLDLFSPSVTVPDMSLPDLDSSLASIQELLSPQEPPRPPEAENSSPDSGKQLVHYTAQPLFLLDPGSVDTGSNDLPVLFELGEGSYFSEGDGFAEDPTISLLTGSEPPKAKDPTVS
Chain of ETV1 (P50549 whole entry): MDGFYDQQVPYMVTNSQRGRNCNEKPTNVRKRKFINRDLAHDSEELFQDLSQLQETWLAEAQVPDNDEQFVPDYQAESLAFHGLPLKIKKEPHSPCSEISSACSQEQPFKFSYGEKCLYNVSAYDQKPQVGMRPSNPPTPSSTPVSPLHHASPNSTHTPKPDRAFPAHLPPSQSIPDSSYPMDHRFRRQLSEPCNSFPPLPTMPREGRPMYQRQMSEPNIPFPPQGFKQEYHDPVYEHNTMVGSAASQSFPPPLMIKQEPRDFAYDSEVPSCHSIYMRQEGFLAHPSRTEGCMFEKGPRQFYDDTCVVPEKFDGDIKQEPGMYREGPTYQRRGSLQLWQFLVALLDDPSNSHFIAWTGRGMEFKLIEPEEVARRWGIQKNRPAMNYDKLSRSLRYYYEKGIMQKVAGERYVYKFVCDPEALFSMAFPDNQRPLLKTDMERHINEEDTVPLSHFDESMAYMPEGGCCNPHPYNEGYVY
Chain of ELF4 (Q99607 whole entry): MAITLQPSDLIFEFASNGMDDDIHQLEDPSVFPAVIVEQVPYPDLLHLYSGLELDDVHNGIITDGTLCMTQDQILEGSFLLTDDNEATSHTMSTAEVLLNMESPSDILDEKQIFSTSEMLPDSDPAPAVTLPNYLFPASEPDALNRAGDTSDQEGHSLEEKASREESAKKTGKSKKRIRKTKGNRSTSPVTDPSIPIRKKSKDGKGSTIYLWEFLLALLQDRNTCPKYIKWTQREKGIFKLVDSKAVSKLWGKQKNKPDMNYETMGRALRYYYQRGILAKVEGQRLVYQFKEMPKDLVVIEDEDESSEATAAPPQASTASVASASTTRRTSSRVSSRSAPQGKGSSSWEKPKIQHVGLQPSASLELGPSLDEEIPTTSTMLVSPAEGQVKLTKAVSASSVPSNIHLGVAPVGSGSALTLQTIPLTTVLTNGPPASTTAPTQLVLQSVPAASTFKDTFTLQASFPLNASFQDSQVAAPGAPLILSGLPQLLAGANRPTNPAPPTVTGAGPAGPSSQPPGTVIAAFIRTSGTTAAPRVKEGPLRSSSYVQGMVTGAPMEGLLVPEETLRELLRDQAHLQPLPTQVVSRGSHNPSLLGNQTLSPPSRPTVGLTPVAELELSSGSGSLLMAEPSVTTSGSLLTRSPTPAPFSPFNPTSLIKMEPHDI
Chain of ETV6 (P41212 whole entry): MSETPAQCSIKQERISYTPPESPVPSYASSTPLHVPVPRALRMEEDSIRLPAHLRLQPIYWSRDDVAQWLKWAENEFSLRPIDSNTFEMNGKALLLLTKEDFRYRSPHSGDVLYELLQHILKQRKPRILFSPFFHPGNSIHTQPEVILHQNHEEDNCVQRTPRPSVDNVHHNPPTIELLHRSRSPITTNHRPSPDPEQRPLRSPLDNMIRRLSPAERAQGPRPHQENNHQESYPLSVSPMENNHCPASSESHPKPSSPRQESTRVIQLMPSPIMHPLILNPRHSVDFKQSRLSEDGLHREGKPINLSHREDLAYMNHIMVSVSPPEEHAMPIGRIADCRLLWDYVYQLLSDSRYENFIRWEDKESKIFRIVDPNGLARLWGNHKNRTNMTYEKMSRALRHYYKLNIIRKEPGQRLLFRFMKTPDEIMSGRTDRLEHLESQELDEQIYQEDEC

As to AACACA, the binding signal was 1.31 fold enrichment (6-mer frequency, TF over GST control) with FEV; 1.33 fold enrichment (6-mer frequency, TF over GST control) with ETV5; 1.13 fold enrichment (6-mer frequency, TF over GST control) in the assay with HSF1; 1.33 fold enrichment (6-mer frequency, TF over GST control) in the assay with SPIC; 1.32 fold enrichment (6-mer frequency, TF over GST control) in the assay with ELF4; 1.42 fold enrichment (6-mer frequency, TF over GST control) with ELK4. The binding signal with ETV2 was 1.49 fold enrichment (6-mer frequency, TF over GST control); in the assay with ELF3 it was 1.26 fold enrichment (6-mer frequency, TF over GST control); with CRX it was 1.1 fold enrichment (6-mer frequency, TF over GST control); in the assay with ETV1, 1.27 fold enrichment (6-mer frequency, TF over GST control); with ERF, 1.39 fold enrichment (6-mer frequency, TF over GST control); with ETV3L it was 1.34 fold enrichment (6-mer frequency, TF over GST control). For the same sequence, the binding signal with ETS2 was 1.38 fold enrichment (6-mer frequency, TF over GST control); with SPDEF, 1.41 fold enrichment (6-mer frequency, TF over GST control); in the assay with ETV7, 1.46 fold enrichment (6-mer frequency, TF over GST control); with ELF5, 1.36 fold enrichment (6-mer frequency, TF over GST control); with ETV3 it was 1.35 fold enrichment (6-mer frequency, TF over GST control); in the assay with ETV6 it was 1.29 fold enrichment (6-mer frequency, TF over GST control).
